# Experimental data as given in PubChem BioAssay (NCI).
# Where “and” joins values, the source holds several entries; their conditions need not be identical. Equal entries are not always repeated. This is part of a sample that, as a whole, favours compounds with a hit. Of some 83,000 tested, about 20% had one in any assay.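 Compound tested at a single concentration for 48 hours in 96-well plates; a percent growth value below 10 was scored as active.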 Calls of active or inactive are those of the source.
# What was measured:
# Test in all cases: NCI-60 one-dose screen, 48 h (100 = growth as untreated, 0 = no growth, -100 = all killed)
# Conditions in all cases: 10 µM unless noted
# [1] = tested on: NCI-H23 lung
# [2] = tested on: NCI-H226 lung
# [3] = tested on: NCI-H322M lung
# [4] = tested on: HOP-62 NSCLC
# [5] = tested on: NCI-H460 lung
# [6] = tested on: HOP-92 NSCLC
# [7] = tested on: NCI-H522 lung
# [8] = tested on: A549/ATCC NSCLC
# [9] = tested on: 786-0 renal
# [10] = tested on: COLO 205 colon
# [11] = tested on: DU-145 prostate
# [12] = tested on: K-562 leukemia
# [13] = tested on: MALME-3M melanoma
# [14] = tested on: MDA-MB-231 breast
# [15] = tested on: RXF 393 renal
# [16] = tested on: SF-268 CNS
# [17] = tested on: SF-295 CNS
# [18] = tested on: SF-539 CNS
# [19] = tested on: UACC-257 melanoma
# [20] = tested on: M14 melanoma
Structure (SMILES),growth [1],growth [2],growth [3],growth [4],growth [5],growth [6],growth [7],growth [8],growth [9],growth [10],growth [11],growth [12],growth [13],growth [14],growth [15],growth [16],growth [17],growth [18],growth [19],growth [20]
C=C1C(=O)O[C@@H]2[C@H]3[C@H](COC(C)=O)[C@@H](OC(C)=O)C[C@H]3C(=C)[C@@H](O)C[C@@H]12,96.2% (inactive),98.8% (inactive),102% (inactive),91.7% (inactive),103% (inactive),99.8% (inactive),73% (inactive),90.6% (inactive),85.8% (inactive),100% (inactive),76.5% (inactive),86.8% (inactive),88.9% (inactive),99% (inactive),99.5% (inactive),96.5% (inactive),103% (inactive),103% (inactive),83.3% (inactive),87.6% (inactive)
Cc1ccc2[nH]c(=S)[nH]c(=O)c2c1,100% (inactive),102% (inactive),102% (inactive),99.4% (inactive),106% (inactive),93.4% (inactive),94.7% (inactive),98.9% (inactive),94.9% (inactive),117% (inactive),109% (inactive),97.1% (inactive),102% (inactive),109% (inactive),104% (inactive),100% (inactive),104% (inactive),99.7% (inactive),101% (inactive),101% (inactive)
COc1ccc(-c2cc(-c3cccnc3)nc3sc4c(Cl)nnnc4c23)cc1OC,91.3% (inactive),84.4% (inactive),95.3% (inactive),98.4% (inactive),102% (inactive),106% (inactive),47.4% (inactive),93.6% (inactive),109% (inactive),42% (inactive),94.2% (inactive),15.8% (inactive),107% (inactive),77.9% (inactive),104% (inactive),96.7% (inactive),101% (inactive),101% (inactive),78.4% (inactive),88.6% (inactive)
Nc1nc2ccccc2c2c(=O)c3ccc(Cl)cc3sc12,92% (inactive),98.9% (inactive),103% (inactive),99.1% (inactive),72.7% (inactive),84.1% (inactive),94.3% (inactive),94.7% (inactive),99.1% (inactive),98.4% (inactive),97.5% (inactive),90.7% (inactive),107% (inactive),91% (inactive),111% (inactive),95.2% (inactive),101% (inactive),106% (inactive),105% (inactive),94.5% (inactive)
CC1=C2[C@@H](CC1)[C@]1(C)O[C@@](C(C)C)(C[C@H]1OC(=O)CO)[C@H]2OC(=O)C1CC1c1ccccc1 (stereo not given in full),92.8% (inactive),78.2% (inactive),84.7% (inactive),82.4% (inactive),85.6% (inactive),87.3% (inactive),73.9% (inactive),73.9% (inactive),91.2% (inactive),107% (inactive),100% (inactive),67.7% (inactive),91.7% (inactive),89.7% (inactive),69.3% (inactive),76.2% (inactive),67.4% (inactive),101% (inactive),88.8% (inactive),88.3% (inactive)
O=C(/C=C/c1ccccc1)c1cccs1,94.1% (inactive) and 105% (inactive),103% (inactive),106% (inactive),98.7% (inactive) and 114% (inactive),93.3% (inactive) and 109% (inactive),79.3% (inactive),73.6% (inactive) and 94.2% (inactive),93.9% (inactive) and 94.3% (inactive),89.5% (inactive) and 94.2% (inactive),112% (inactive) and 120% (inactive),97.8% (inactive) and 93.1% (inactive),106% (inactive) and 71.2% (inactive),119% (inactive),111% (inactive) and 109% (inactive),106% (inactive) and 102% (inactive),98.4% (inactive) and 98.3% (inactive),97.7% (inactive) and 95.1% (inactive),105% (inactive) and 111% (inactive),96.3% (inactive) and 106% (inactive),98.1% (inactive) and 112% (inactive)
Cc1n(Cc2ccc3ccccc3c2)c(Cl)c(Cl)[n+]1Cc1ccc2ccccc2c1,25.6% (inactive),47.1% (inactive),76.2% (inactive),59.6% (inactive),33.5% (inactive),-11.3% (active),16.9% (inactive),81.4% (inactive),50.2% (inactive),-46.6% (active),48.3% (inactive),9.4% (active),-0.456% (active),10.6% (inactive),43.3% (inactive),34.9% (inactive),67.8% (inactive),54.4% (inactive),-13.6% (active),10.9% (inactive)
CN1CCN(CCNC(=O)c2cccc(CN3c4cccc5c4C(=Cc4cccnc43)N(C)C5=O)c2)CC1,59.5% (inactive),45% (inactive),41.4% (inactive),24.7% (inactive),48.3% (inactive),19.3% (inactive),14.1% (inactive),33.9% (inactive),49.6% (inactive),19.8% (inactive),68.1% (inactive),30% (inactive),49.3% (inactive),31.7% (inactive),26.6% (inactive),59.3% (inactive),42.5% (inactive),33.5% (inactive),50% (inactive),45.4% (inactive)
CCOC(=O)CCCn1c(-c2ccccc2)cc(-c2ccccc2)c(C#N)c1=O,83.5% (inactive),89.5% (inactive),97.8% (inactive),93.7% (inactive),65.4% (inactive),48.3% (inactive),70.1% (inactive),84.3% (inactive),88.8% (inactive),98.4% (inactive),97.1% (inactive),81.8% (inactive),108% (inactive),86.8% (inactive),79.2% (inactive),88.4% (inactive),69.2% (inactive),81.5% (inactive),90.5% (inactive),86.8% (inactive)
CC(C)(C)c1cc(NC(=O)Nc2ccc(-c3cn4c(n3)sc3cc(OCCN5CCOCC5)ccc34)cc2)no1,23.9% (inactive) and 42.6% (inactive),17.8% (inactive),34.9% (inactive) and 54.5% (inactive),35.7% (inactive) and -26.2% (active),-10.7% (active) and 10.4% (inactive),-2.21% (active) and -1.85% (active),-3.14% (active) and 10.6% (inactive),28.3% (inactive) and 17.3% (inactive),-9.92% (active) and 7.85% (active),10.7% (inactive) and -43.9% (active),35.5% (inactive) and 45.5% (inactive),11.9% (inactive) and 33.9% (inactive),28.9% (inactive) and 20.2% (inactive),43.3% (inactive) and 35.6% (inactive),-6.16% (active) and -13.6% (active),37.2% (inactive) and 22.8% (inactive),-58.7% (active) and 16.4% (inactive),-83.3% (active) and 13.6% (inactive),4.5% (active) and -6.8% (active),37.4% (inactive) and 24% (inactive)
CN(C)CCN1C(=O)c2c(c3c4ccccc4n4c3c3c2c2ccccc2n3C2CC(O)C(O)C4(C)O2)C1=O (stereo not given),23.1% (inactive),18.6% (inactive),34.8% (inactive),14.2% (inactive),2.33% (active),75.9% (inactive),-5.02% (active),5.47% (active),29.3% (inactive),18.9% (inactive),16.9% (inactive),11.4% (inactive),23.5% (inactive),58.4% (inactive),29.9% (inactive),35.2% (inactive),8.95% (active),24.3% (inactive),34.7% (inactive),23.9% (inactive)
CC12CCC(C(=O)CC1=O)C2(C)C (stereo not given),108% (inactive) and 97.9% (inactive),95.8% (inactive),112% (inactive) and 97.3% (inactive),110% (inactive),104% (inactive) and 114% (inactive),102% (inactive) and 94.9% (inactive),103% (inactive) and 153% (inactive),101% (inactive) and 103% (inactive),104% (inactive) and 96.6% (inactive),114% (inactive) and 110% (inactive),110% (inactive) and 108% (inactive),102% (inactive) and 84.9% (inactive),105% (inactive) and 87.4% (inactive),111% (inactive) and 105% (inactive),106% (inactive),99.2% (inactive) and 100% (inactive),100% (inactive),107% (inactive) and 112% (inactive),103% (inactive) and 91.7% (inactive),102% (inactive) and 101% (inactive)
CCCCCCCC/C=C\CCCCCCCCOc1ccccc1CC(=O)NCC[N+]1(C)CCOCC1,69.5% (inactive),62.3% (inactive),93.7% (inactive),50.6% (inactive),39.4% (inactive),67.2% (inactive),51% (inactive),74.4% (inactive),55.6% (inactive),17.3% (inactive),85.3% (inactive),56.9% (inactive),100% (inactive),80.1% (inactive),24.7% (inactive),66.8% (inactive),67.6% (inactive),91.3% (inactive),83.8% (inactive),75.6% (inactive)
